Calls of active or inactive are those of the source.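 The calls were made as follows: active = fluorescence slope after compound addition differing from the mean of all screened samples at 99.7% confidence, in either direction; inactive = the rest.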

For this assay, the target named is Alpha-2C adrenergic receptor (Homo sapiens) (UniProt P18825). In words: modulators of alpha2C/GIRK thallium flux, primary screen, cell-based, HEK293 alpha2C/GIRK1/2 (AID 624).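 Also: slope of fluorescence ratio to pre-addition baseline per second over 15 to 24 s.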 The note with it: thallium flux BTC fluorescence, at 10 µM, actives lie on both sides.
Chain of Alpha-2C adrenergic receptor (Homo sapiens) (P18825 whole entry, looked up): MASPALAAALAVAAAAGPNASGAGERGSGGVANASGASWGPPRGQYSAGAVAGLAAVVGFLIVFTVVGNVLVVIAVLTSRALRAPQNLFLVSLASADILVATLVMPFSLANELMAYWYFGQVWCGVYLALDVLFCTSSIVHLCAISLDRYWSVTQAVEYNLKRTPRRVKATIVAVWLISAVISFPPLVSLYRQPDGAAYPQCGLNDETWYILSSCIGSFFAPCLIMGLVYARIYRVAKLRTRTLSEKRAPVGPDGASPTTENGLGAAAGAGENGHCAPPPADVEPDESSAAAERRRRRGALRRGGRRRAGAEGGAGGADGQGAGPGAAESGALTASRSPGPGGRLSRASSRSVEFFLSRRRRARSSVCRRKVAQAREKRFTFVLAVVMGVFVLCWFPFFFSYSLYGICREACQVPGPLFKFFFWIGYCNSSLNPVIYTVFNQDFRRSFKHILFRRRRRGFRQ
`c1ccc(-n2ncc3c(N4CCCCC4)ncnc32)cc1`: the slope is 0.0073 (inactive).
Next, `CCCCn1cnc2c1c(=O)n(C)c(=O)n2C`: 0.00541 (inactive); `CCOC(=O)C1=C(C)Nc2nnnn2C1c1ccc(OC)c(Br)c1` (centres undefined): 0.00761 (inactive); `Cc1ccc(S(=O)(=O)Nc2nc3ccccc3nc2NCc2ccco2)cc1`: 0.00699 (inactive).
Next, `CCOC(=O)c1ccc2ncc(C(=O)OCC)c(NCCN(C)C)c2c1`: 0.00656 (inactive); `N#Cc1c2n(c(=S)n(-c3ccccn3)c1=O)CCCCC2`: 0.00579 (inactive); `Cc1ccc2nc(-c3ccc4c(c3)OCCO4)cc(C(=O)O)c2c1`: 0.00454 (inactive).
To `N#Cc1c(N)c(C(=O)c2ccccc2)n2c1CCCC2` belongs 0.006 (inactive); to `COCCn1c(COc2ccc(Cl)cc2)nnc1SCC(N)=O`, 0.00579 (inactive); to `CC1Cc2ccccc2N1S(=O)(=O)c1cccc(C(=O)OCC(=O)NC2CCS(=O)(=O)C2)c1` (centres undefined), 0.00343 (inactive).
With `C=CCn1c(SCC(=O)NC2CCCCC2)nnc1-c1sc(N)nc1C`, the slope is 0.00387 (inactive).
To `Cc1ccc(CSc2nc3c(c(=O)[nH]2)CCC3)cc1` belongs 0.00659 (inactive); to `Cc1nnc(NC(=O)c2ccco2)s1`, 0.00691 (inactive); to `CCN(CC)c1ccc2cc(NC(=O)CCC(=O)O)c(=O)oc2c1`, 0.00247 (inactive).
Next, `CCCCC(=O)NCCc1ccc(S(N)(=O)=O)cc1`: 0.0057 (inactive); `COc1ccc(NC(=O)CN(c2cc(C)cc(C)c2)S(=O)(=O)c2c(C)noc2C)cc1OC`: 0.00583 (inactive); `COc1cccc(NC(=O)N[C@@H](Cc2ccccc2)C(=O)O)c1`: 0.00635 (inactive).
Next, `COc1cccc(C2=Nn3c(nnc3-c3ccccc3O)SC2)c1`: 0.00345 (inactive).
With `CC(=O)C1=C(C)Nc2ncnn2C1c1cccc(OCc2ccccc2)c1` (centres undefined), the slope is 0.0069 (inactive).
To `O=C1C(C=NCCCn2ccnc2)=C(O)c2ccccc21` belongs 0.0063 (inactive); to `CS(=O)(=O)NCC(c1cccnc1)N1CCN(c2ccc(F)cc2)CC1` (centres undefined), 0.00483 (inactive).
Regarding `CN(C)c1nc(Oc2ccc(=O)n(C)n2)nc(N2CCOCC2)n1`, the slope was 0.00286 (inactive).
`O=C(Nc1ccc(N2CCOCC2)cc1)c1cc2ccccc2o1`: the slope is 0.003 (inactive).
To `Cn1nnnc1SCC(=O)NC1CCCCC1` belongs 0.00705 (inactive); to `CCn1nc(CC(=O)Nc2nnc(CC(=O)N3CCCCC3)s2)c2ccccc2c1=O`, 0.00348 (inactive).
To `c1ccc(C(Cc2nc(-c3ccccn3)no2)c2ccccc2)cc1` belongs 0.00562 (inactive).
To `COCCNC(=O)CCc1nc(-c2ccccc2)no1` belongs 0.00646 (inactive); to `CC1(C)CC(=O)N(CC(=O)NCc2ccccc2)c2ccccc2S1(=O)=O`, 0.00666 (inactive); to `CCN1C(=O)Cc2cc(S(=O)(=O)N3CCOCC3)ccc21`, 0.00585 (inactive).
For the compound `COc1cc2c(C#N)c(N3CCOCC3)nc(N)c2c(N)n1`, the slope is 0.00579 (inactive).
Next, `Cc1ccc(S(=O)(=O)N2CCCC2C(=O)OCc2nc3ccccc3s2)cc1` (centres undefined): 0.00533 (inactive).
To `COC(=O)CNC(=O)COC(=O)c1cc(Cl)cc(Cl)c1N` belongs 0.0054 (inactive).
Next, `CCCCn1c(=O)[nH]c(=O)c2c1nc(-c1ccncc1)n2CCOC`: 0.00406 (inactive); `O=C(CCn1c(=O)oc2ccccc21)N1CCCCCC1`: 0.00656 (inactive); `Cc1cc(C)n(-c2cc(N3CCOCC3)nc(-c3ccccc3)n2)n1`: 0.00416 (inactive).
For the compound `CCOC(=O)C1=C(NC#N)OC(C)=C(C)C1c1ccc(O)cc1` (centres undefined), the slope was 0.00651 (inactive).
To `CCOc1cc(-c2nc(-c3ccccc3OC)no2)cc(OCC)c1OCC` belongs 0.00447 (inactive); to `COc1ccc(-n2nnnc2SCC(=O)N2CCOCC2)cc1`, 0.00627 (inactive); to `COc1cc(NC(=O)C(C)Oc2ccccc2)c(C(=O)O)cc1OC` (centres undefined), 0.00509 (inactive).

These data come from PubChem BioAssay.
